Hit rate of the full screen: of about 310,000 compounds, about 14,000 (4.5%) showed an effect of 50% or more. Effects have a minus sign here. The list comes from a sample in which strong results are over-represented; it also holds similar structures and randomly drawn compounds.
These compounds were tested against human ether-à-go-go-related gene (hERG) potassium channel (human, UniProt Q12809) (assay: primary screen, population patch clamp on CHO cells stably expressing hERG; higher = less effect of the substance).
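Also: peak tail current of the secondary pulse compared with the same well before compound.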

Chain of human ether-à-go-go-related gene (hERG) potassium channel (Q12809 whole entry, looked up): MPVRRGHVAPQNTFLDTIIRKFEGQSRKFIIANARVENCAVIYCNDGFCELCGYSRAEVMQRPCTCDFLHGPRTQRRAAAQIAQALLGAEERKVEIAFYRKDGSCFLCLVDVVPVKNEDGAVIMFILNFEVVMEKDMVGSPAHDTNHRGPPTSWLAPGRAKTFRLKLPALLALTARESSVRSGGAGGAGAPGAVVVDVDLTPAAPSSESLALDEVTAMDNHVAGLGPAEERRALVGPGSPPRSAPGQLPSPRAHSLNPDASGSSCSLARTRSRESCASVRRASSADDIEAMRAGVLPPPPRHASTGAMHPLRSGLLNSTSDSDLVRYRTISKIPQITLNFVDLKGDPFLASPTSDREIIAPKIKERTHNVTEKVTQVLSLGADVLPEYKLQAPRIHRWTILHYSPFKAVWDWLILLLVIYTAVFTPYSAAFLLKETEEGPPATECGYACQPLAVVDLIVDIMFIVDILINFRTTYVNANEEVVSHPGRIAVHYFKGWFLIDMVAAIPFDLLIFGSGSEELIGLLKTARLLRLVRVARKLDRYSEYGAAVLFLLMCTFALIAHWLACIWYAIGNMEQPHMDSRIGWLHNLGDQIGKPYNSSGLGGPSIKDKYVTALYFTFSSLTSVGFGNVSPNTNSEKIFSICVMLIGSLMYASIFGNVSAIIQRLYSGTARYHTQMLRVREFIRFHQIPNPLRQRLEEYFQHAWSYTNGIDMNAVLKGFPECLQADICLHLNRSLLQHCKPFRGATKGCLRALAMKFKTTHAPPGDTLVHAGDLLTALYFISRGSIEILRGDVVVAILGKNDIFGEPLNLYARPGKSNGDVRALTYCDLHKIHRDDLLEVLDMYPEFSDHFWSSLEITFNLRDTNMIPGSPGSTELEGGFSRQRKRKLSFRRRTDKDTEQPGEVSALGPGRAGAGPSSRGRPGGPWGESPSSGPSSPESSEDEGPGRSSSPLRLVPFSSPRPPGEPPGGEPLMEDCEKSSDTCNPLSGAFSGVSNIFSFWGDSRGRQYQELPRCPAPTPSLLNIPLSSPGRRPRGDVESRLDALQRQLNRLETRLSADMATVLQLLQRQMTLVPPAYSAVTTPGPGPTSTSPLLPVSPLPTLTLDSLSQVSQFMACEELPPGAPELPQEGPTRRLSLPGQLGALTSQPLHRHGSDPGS

Compound | hERG current change (%, negative = inhibition) at 10uM
O=C(NC1CCCC1)C(c1ccncc1)N(C(=O)c1csnn1)c1ccccc1 (stereo not shown) | 15.1%
COc1ccccc1N(C(=O)c1csnn1)C(C(=O)NC1CCCC1)c1ccccc1 (stereo not shown) | -1.69%
CCOc1ccc(C(=O)c2nc3c(n2O)CCCC3)cc1 | 18.5%
CSc1ccc(C(=O)NCC(c2ccco2)N(C)C)cc1[N+](=O)[O-] (stereo not shown) | 17.8%
CCOc1ccc(CN(C)CC(=O)NNC(=O)c2ccc(Cl)cc2)cc1OC | -60.3%
COc1ccccc1CCNC(=O)c1cnn2c(C(F)F)cc(C)nc12 | -33.6%
NC(=O)CSc1nc2ccccc2c(=O)n1Cc1ccco1 | -36%
Fc1ccc(C(c2nnnn2Cc2cccs2)N2CCN(C3CCCCC3)CC2)cc1 (stereo not shown) | -60.3%
COc1cc(NC(=S)NCCSc2ccc(C)cc2)cc(OC)c1 | -1.01%
Cc1cc(C)cc(-n2ccnc2SCC(=O)Nc2ccc3c(c2)OCCO3)c1 | -14.2%
COC(=O)C1C2C=CC3(CN(c4ccc(Cl)c(F)c4)C(=O)C13)O2 (stereo not shown) | 4.99%
CCOC(=O)N1CCN(C(=O)c2ccc3c(c2)NC(=O)/C(=C/c2ccccc2)S3)CC1 | -17.8%
Cc1ccc(NC(=O)CN(C)Cc2ccc(Cl)cc2)cc1 | -8.48%
O=C(CSc1nnc(NCc2ccccc2)s1)NC1CCS(=O)(=O)C1 (stereo not shown) | 10.1%
Cc1cc(C)n(-c2ccc(C(=O)N3CCN(c4ccccn4)CC3)cc2)n1 | -32.5%
C[N+](C)(CC#Cc1ccccc1)CC(=O)c1ccc(Cl)cc1 | -28.3%
CCC(=O)N1N=C(c2ccccc2)CC1c1ccccc1 (stereo not shown) | 2.71%
COc1ccc(CN2C(=O)CN=C2Nc2cc(C)ccc2C)cc1.Cl | 1.79%
CC12CCC(C(=O)n3c1nc1ccccc13)C2(C)C (stereo not shown) | -3.14%
O=C(c1cccs1)N1CCC(c2nc(-c3ccc(S(=O)(=O)N4CCOCC4)cc3)no2)CC1 | -68.8%
COc1ccc(N2CCN(S(=O)(=O)c3ccc4c(c3)N(C(C)=O)CCO4)CC2)cc1 | -18.4%
COc1ccc(C(C)NCCC(c2ccc(OC(C)C)cc2)c2ccccc2OC)cc1 (stereo not shown) | -64.2%

Compound | hERG current change (%, negative = inhibition) at 10uM
C/C(=N/n1cnnc1)c1cccnc1 | -0.855%
CCn1c(CCNC(=O)c2cccs2)nnc1SCC(=O)Nc1nc(-c2ccccc2)cs1 | -52%
COc1ccc(CN2CCC(C(=O)Nc3ccc(Oc4ccccc4)nc3)CC2)cc1F | -71.6%
C#CCNC(=O)C1=C[C@@H](c2coc3ccccc3c2=O)C[C@@H](OCCCCO)O1 | 1.71%
CC(=O)N1CCN(c2ccc(NC(=O)c3cccc(C)c3)cc2)CC1 | 18.5%
N#CCCOC1(C#CCN2CCCC2)CCCCC1 | 19.6%
CCOc1ccc(NC(=O)CSc2nncn2C)cc1 | 18.7%
COC(=O)c1[nH]c2c(c1C)C(=O)CC(c1ccc(OC)c(OC)c1)C2 (stereo not shown) | -0.262%
COC(=O)Cc1ccc(NC(=S)NCc2ccccc2Cl)cc1 | -6.56%
COc1ccc(S(=O)(=O)N(C)c2ccc(C(=O)NC3CCCC3)cc2)cc1 | -83.7%
O=C(c1ccc(CN2CCOCC2)cc1)N1CCC(Cc2ccccc2)CC1 | -3.35%
CCN(C(=O)COC(=O)c1ccccc1NCCO)C1CCS(=O)(=O)C1 (stereo not shown) | -5.97%
O=C(NCc1ccc(F)cc1)c1cc2ccccc2o1 | -13.4%
Cc1cccc(NC(=O)CCn2nc(C)cc2C)c1 | 9.02%
COc1ccc(CNC(=O)c2cc(-c3cccs3)on2)cc1 | -2.38%
COc1ccc(N2CCN(C(=O)c3oc4ccccc4c3NC(=O)Cc3cccc(OC)c3)CC2)cc1 | -30.2%
CCc1ccc(NC(=S)N(Cc2cccnc2)Cc2ccco2)cc1 | -17.2%
COc1ccc(CCN(C)C(=O)c2cc(=O)c3ccccc3o2)cc1OC | 7.6%
COc1cccc(-c2cccc(NC(=O)C3CCN(CC4CCOC4)CC3)c2)c1 (stereo not shown) | -53.2%
COc1ccc(N2C(=O)C3C(C2=O)C3(c2ccccc2)c2ccccc2)cc1 (stereo not shown) | 0.0654%
COc1ccc(CN2CCCC(C(=O)c3cccc(Cl)c3)C2)cc1 (stereo not shown) | -57.4%
Cl.Fc1ccc(COc2cccc(CNCc3ccncc3)c2)cc1 | -40.6%

Compound | hERG current change (%, negative = inhibition) at 10uM
O=C(CNS(=O)(=O)c1ccc(F)cc1)N1CCN(c2ccccc2)CC1 | -11.7%
COc1ccc(S(=O)(=O)NCC(c2ccco2)N2CCOCC2)cc1 (stereo not shown) | -19.1%
COc1cc(/C=C/CO)cc(OC)c1OC/C=C(\C)CCC=C(C)C | 1.34%
COc1ccc(/C=N/NC(=O)c2ccoc2C)cc1CN1CCN(c2ccc(F)cc2)CC1 | -76.8%
CCOc1ccc(C(=O)NC2CC3CCCC(C2)N3Cc2ccccc2)cc1 (stereo not shown) | -57.5%
COc1ccc(NC(=O)CSc2nc3ccccc3c(=O)n2CCNC(C)=O)c(OC)c1 | -25.1%
O=C(Nc1c2c(nn1-c1ccccc1)CS(=O)C2)c1ccc(S(=O)(=O)N2CCOCC2)cc1 (stereo not shown) | 17.4%
O=c1cc(-c2ccccc2)[nH]c2ccc(F)cc12 | 5.52%
COc1cc(NC(=O)c2c(-c3ccccc3Cl)noc2C)c2ncccc2c1 | 25.5%
O=S(=O)(c1cc(Cl)ccc1Br)N1CCCCC1 | -22.9%
CC(C)(C)C(=O)Nc1ccc(-c2cc3cc(Cl)ccc3o2)cc1 | 8.12%
O=c1[nH]c(/C=C/c2ccc3c(c2)OCO3)c([N+](=O)[O-])c(=O)[nH]1 | 45.8%
COC(=O)/C(=C\Nc1ccccc1)NC(=O)c1ccc(Cl)cc1Cl | -17.2%
CCN(Cc1ccccc1)C(=O)C1CCN(CC2CC=CCC2)CC1.O=C(O)C(=O)O (stereo not shown) | -46.9%
Cc1c(Nc2nc3ccccc3nc2NS(=O)(=O)c2cccs2)c(=O)n(-c2ccccc2)n1C | 1.13%
O=C(CNC(=O)c1ccc(S(=O)(=O)N2CCCC2)cc1)N/N=C/c1c(Cl)cccc1Cl | 6.64%
COC(=O)c1ccc(COc2ccc3ccc(=O)oc3c2)o1 | 8.66%
O=C(O)CCCC(=O)Nc1nc2n(n1)C(c1ccc(F)cc1)CC(c1ccc(Cl)cc1)N2 (stereo not shown) | -0.46%
O=C1CCC(C(=O)N2CCC(CO)(Cc3ccc(Cl)cc3)CC2)=NN1 | -32.5%
COC/C=C/C1=CC2=CC(=O)C(C)(OC(=O)c3cnc4ccccc4n3)C(=O)C2=CN1Cc1ccco1 (stereo not shown) | 0.0609%

— article PMC4336329 (PLoS ONE, 2015)
